Measurements as given in PubChem BioAssay AID1851 (National Center for Advancing Translational Sciences (NCATS), 2009).
“And” between values parts separate entries of the source, which are not always exact repeats. Identical values can stand only once. Out of some 16,000 compounds screened, about 5,100 (32%) were called active. Not shown: some 25% with an inconclusive outcome. Calls follow the shape of the dose curve; as a rule, active = well fitted curve in the direction sought with a large enough effect; inconclusive = small, poorly fitted or top-dose-only effect, or effect the other way; inactive = no such curve, though single readings can be large or run the other way. The list shows a part of the results. Square brackets hold non-standard residues; d marks the D form. Peptide text beside a SMILES is read from it. * marks the point of attachment. ξ: configuration not given here. Cbz = O=C(OCc1ccccc1)*; PhAc = O=C(Cc1ccccc1)*; OBn = c1ccc(CO*)cc1; ξA = CC(N)C(=O)O

Biological target: Cytochrome P450 3A4 (Homo sapiens) (UniProt P08684)
Experiment: Cytochrome panel assay with activity outcomes
Conditions: recombinant CYP, pro-luciferin dealkylation, luminescence, p450-cyp3a4; series mostly up to 57.1 µM; activity, negative = inhibition: at the top concentration
% is scaled to controls: 0 for no effect and ±100 for the full control effect.

Chain of Cytochrome P450 3A4 (Homo sapiens) (P08684 whole entry, looked up): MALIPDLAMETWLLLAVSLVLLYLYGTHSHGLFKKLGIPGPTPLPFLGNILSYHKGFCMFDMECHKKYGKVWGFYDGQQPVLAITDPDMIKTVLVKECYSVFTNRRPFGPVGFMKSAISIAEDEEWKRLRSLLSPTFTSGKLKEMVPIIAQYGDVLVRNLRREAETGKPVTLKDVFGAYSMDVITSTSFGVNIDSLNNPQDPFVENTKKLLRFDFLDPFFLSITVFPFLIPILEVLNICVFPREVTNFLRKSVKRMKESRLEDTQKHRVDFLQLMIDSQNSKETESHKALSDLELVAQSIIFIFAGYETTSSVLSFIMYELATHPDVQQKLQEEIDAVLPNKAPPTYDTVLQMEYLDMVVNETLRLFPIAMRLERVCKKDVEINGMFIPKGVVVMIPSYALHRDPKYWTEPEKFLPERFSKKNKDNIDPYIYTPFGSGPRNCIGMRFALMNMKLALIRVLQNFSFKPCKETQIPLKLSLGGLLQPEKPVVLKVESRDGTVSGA

Row | SMILES | activity, negative = inhibition | AC50
1 | CCc1nc2c(c(SC)nn2-c2ccccc2)c(N)c1C(=O)OC | -21.9% [at 11.4 µM] (inactive) | 
2 | Cc1onc(-c2c(Cl)cccc2Cl)c1C(=O)N1CCc2ccccc2C1 |  | 3.98 µM (active)
3 | COC(=O)C1=C(N)Oc2cc(C)n(CC3CCCO3)c(=O)c2C1c1ccccc1OC (centres undefined) |  | 6.31 µM (active)
4 | O=C(O)C1=CC(=C(c2ccc(O)c(C(=O)O)c2)c2ccc(O)c(C(=O)O)c2)C=CC1=O | -13.9% (inactive) | 
5 | N[C@H](C(=O)O)[C@H](OCc1ccccc1)C(=O)O | 7.73% (inactive) | 
6 | O=C(Cc1ccccc1)NC1CCN(S(=O)(=O)c2ccc(C(=O)O)cc2)CC1 | 10.8% (inactive) | 
7 | N=C(c1ccc2ccccc2c1)c1ccccc1Cc1ccccc1 | -11.9% [at 11.4 µM] (inactive) | 
8 | O=C(Nc1ccc2oc(-c3ccccc3F)nc2c1)c1ccc2c(c1)OCCO2 |  | 3.16 µM (active)
9 | COc1ccc([C@@H](C)c2cc3c(cc2O)OCO3)cc1 |  | 2.51 µM (active)
10 | O=C(CN(Cc1ccccc1Cl)C(=O)c1ccc(CN2CCOCC2)o1)NCC1CCCO1 (centres undefined) |  | 12.6 µM (active)
11 | Cc1ccc(-c2n[nH]c(=S)n2/N=C/c2cccn2C)cc1 |  | 12.6 µM (active)
12 | COC(=O)C1CSC(C(=O)OC)N1C(=O)Nc1c(C)cccc1C (centres undefined) | -24.2% (inactive) | 
13 | CCCCNC(=O)NS(=O)(=O)c1ccc(C(=O)OC(C)C)o1 | 1.1% (inactive) | 
14 | COc1cccc(-c2noc(Cn3nc(C)c([N+](=O)[O-])c3C)n2)c1 |  | 14.1 µM (active)
15 | Cc1nc(NS(=O)(=O)c2ccccc2C)c2c3c(sc2n1)CCC3 |  | 8.91 µM (active)
16 | Cc1onc(C(=O)/C=C/N(C)C)c1C(=O)Nc1nccs1 | -15.5% (inactive) | 
17 | CN(C)c1cc2c(Nc3ccc4c(cnn4Cc4ccccc4)c3)ncnc2cn1 |  | 5.01 µM (active)
18 | CC(C)(C(=O)c1cccnc1)c1cccnc1 |  | 1.26 µM (active)
19 | COc1cc(C(=O)NC(=S)Nc2ccc3oc(=O)ccc3c2)cc(OC)c1OC |  | 4.47 µM (active)
20 | O=C(CN1CCN(S(=O)(=O)c2ccc(F)cc2)CC1)Nc1ccc2c(c1)OCO2 |  | 2 µM (active)
21 | CC1(C)CC(O)CC(C)(C)N1CC(O)COCCOc1ccc(Br)cc1 (centres undefined) | -11.2% (inactive) | 
22 | COCCN1C(=O)C(=O)/C(=C(/O)c2cccc(OC)c2)C1c1ccco1 (centres undefined) | -0.898% (inactive) | 
23 | O=C(c1cc(-c2ccco2)on1)N1CCOCC1 | -7.73% (inactive) | 
24 | CC(C)CN(C)c1nc(N)c(C(=O)N=C(N)N)nc1Cl | -3.71% (inactive) | 

Row | SMILES | activity, negative = inhibition | AC50
25 | O=C(c1ccccc1)c1c[nH]c(C(=O)NCc2cccnc2)c1 |  | 4.47 µM (active)
26 | O=C(N/N=C\c1cccc(O)c1)c1ccncc1 | -5.33% [at 11.4 µM] (inactive) | 
27 | COc1ccccc1-c1cncnc1NCCNC(C)=O |  | 2 µM (active)
28 | COC(=O)CNC(=O)C(C)NC(=O)CNC(=O)OCc1ccccc1 (stereo not drawn) (Cbz-Gly-[ξA]-Gly-OMe) | -0.615% [at 2.29 µM] (inactive) | 
29 | COc1ccc(N2CC(C(=O)OCC(=O)c3cccc(OC)c3)CC2=O)cc1 (centres undefined) |  | 14.1 µM (active)
30 | CC(=O)NN1C(=O)c2ccc(Oc3ccc([N+](=O)[O-])cc3)cc2C1=O | 1.67% (inactive) | 
31 | CC(=O)O[C@H]1CC[C@@]2(C)C(=CC[C@@H]3[C@H]4CC[C@@H]([C@H](C)C(=O)O)[C@]4(C)CC[C@H]32)C1 | 1.09% [at 11.4 µM] (inactive) | 
32 | c1ccc2sc(SCSc3nc4ccccc4s3)nc2c1 |  | 3.16 µM (active)
33 | CC(C)c1ccc2nc3sc(C(=O)N4CCc5ccccc5C4)c(N)c3cc2c1 | 6.07% [at 2.29 µM] (inactive) | 
34 | CCCCCCCCCCCCCC(=O)O[C@H](CC(=O)O)C[N+](C)(C)C | -18.2% (inactive) | 
35 | CCCn1nc(C(=O)NCC(C)(C)N2CCOCC2)c2ccccc2c1=O |  | 7.08 µM (active)
36 | CCOc1c2ccc(C(=O)NCCCCc3ccccc3)cc2nn1CC | 18.3% [at 2.29 µM] (inactive) | 
37 | CCOc1cc(C)ccc1OCc1nnc(SCC(=O)c2cccc([N+](=O)[O-])c2)n1CC |  | 2.82 µM (active)
38 | C#CCCCO/N=C1/C[C@@H](O)[C@@H](O)[C@@H]2[C@@H]3C(=O)N(Cc4ccccc4)C(=O)[C@H]3CC[C@H]12 |  | 3.98 µM (active)
39 | N#CC(=C(/N)Sc1ccccc1N)/C(C#N)=C(/N)Sc1ccccc1N |  | 316 nM (active) and 3.16 µM (active)
40 | O=C(O)c1cc(-c2ccc3cc4c(cc3c2)OCO4)nc2ccccc12 | -17.7% [at 11.4 µM] (inactive) | 
41 | N#CCCn1nnc2ccccc21 | -10.8% (inactive) | 
42 | CC1CSc2nc3sc4c(c3c(=O)n21)CCCC4 (centres undefined) |  | 12.6 µM (active)
43 | CCOC(=O)Cc1csc(NC(=O)c2ccc(Cl)nc2)n1 |  | 14.1 µM (active)
44 | NC1=NC(=O)/C(=C/c2cccs2)S1 | 10.4% (inactive) | 
45 | N#Cc1cccc(NC(=O)N2CC[C@@]3(CCCN(C(=O)c4cccc(F)c4)C3)C2)c1 |  | 10 µM (active)
46 | COC(=O)[C@@H]1CC[C@H](C)[C@@H](c2ccc(C)cc2)N1C(=O)c1ccc(/C=N\OCC[C@@H]2C=C[C@H](OC(C)=O)[C@H](COC(C)=O)O2)cc1 | -18.2% [at 11.4 µM] (inactive) | 
47 | CCOC(=O)C1=C(O)C(Nc2nccs2)(C(F)(F)F)N=C1C (centres undefined) |  | 14.1 µM (active)
48 | CN(Cc1ccco1)c1cc(-c2ccoc2)ncn1 | 5.33% (inactive) | 

Row | SMILES | activity, negative = inhibition | AC50
49 | Cc1ccc(C(=O)N/C(=C/C=C/c2ccccc2)C(=O)NCc2ccco2)cc1 |  | 5.01 µM (active)
50 | CS(=O)(=O)N1CCC2(CCCN(c3ncccn3)C2)CC1 | -23.3% (inactive) | 
51 | CCc1c(C)sc(NC(=O)OC)c1C(N)=O | 19.8% (inactive) | 
52 | CCc1nc(SCC(=O)NCCc2ccccc2)c2oc3ccccc3c2n1 |  | 3.55 µM (active)
53 | CCOc1ccc(NC(=O)N2CCC(c3ccc(C)cc3)C2)cc1 (centres undefined) | -20.6% (inactive) | 
54 | Cc1cc2ccccc2n1CCNC(=O)C1CCCC1 |  | 4.47 µM (active)
55 | CC(C)[C@@H]1NC(=O)[C@H](CCCCN)NC(=O)[C@H](Cc2c[nH]c3ccccc23)NC(=O)[C@H](Cc2ccc(O)cc2)NC(=O)[C@H](C)N(C)C(=O)[C@H](Cc2ccccc2)NC1=O |  | 3.98 µM (active)
56 | Cc1ccccc1OC/C(O)=C(\C#N)c1nc2ccccc2[nH]1 | -2.48% (inactive) | 
57 | Cc1ccc(S(=O)(=O)N(CC(=O)N2CCN(c3ccc(F)cc3)CC2)C2CCCCC2)cc1 |  | 1 µM (active)
58 | O=S(=O)(c1ccccc1)N1CCC2(CC1)CN(c1ncccn1)C2 | 3.08% (inactive) | 
59 | CSc1nsc(/C=C/Nc2ccc(Cl)cc2)c1C#N |  | 8.91 µM (active)
60 | Cc1cnc(CNc2ccnc(-c3cccnc3)n2)cn1 |  | 5.01 µM (active)
61 | O=c1cc(N2CCCCC2)c(-c2ccccc2)nn1Cc1ccccc1Cl |  | 10 µM (active)
62 | COc1cccc(C(=O)NNC2=CC(=O)CC(C)(C)C2)c1 | 3.39% [at 2.29 µM] (inactive) | 
63 | O=C(CNC(=O)Cc1ccccc1)NCC(=O)OCc1ccccc1 (PhAc-Gly-Gly-OBn) | -26.1% (inactive) | 
64 | COc1ccc([C@@H](Nc2ncccn2)c2cc3c(cc2O)OCO3)cc1 |  | 2.51 µM (active)
65 | Cc1cc(C)n(-c2nc(NC(C)C)nc(NC(C)C)n2)n1 | 0.214% [at 11.4 µM] (inactive) | 
66 | O=C(N/N=C/c1ccco1)c1ccc(Br)o1 | -15.3% (inactive) | 
67 | CCCCCCCCCCCCCCCCCCNC(=O)OC[C@@H](COP(=O)([O-])OCC[n+]1ccsc1)OC | 9.2% (inactive) | 
68 | Brc1ccc(-c2csc(N3CCC(c4ccccc4)C3)n2)cc1 (centres undefined) | -2.89% (inactive) | 
69 | O=S(Cc1ccc(Br)cc1)Cc1nnc(SCc2ccc(Cl)cc2)n1-c1ccccc1 (centres undefined) |  | 7.08 µM (active)
70 | CC(C)C(=O)Nc1ccc(C(=O)NNC(=O)CCCOc2ccc(Cl)cc2Cl)cc1 | -17.2% (inactive) | 
71 | O=C(O)[C@@H]1CCCN1Cc1cc2ccccc2c2ccccc12 | -12.1% [at 11.4 µM] (inactive) | 
72 | NC(N)=NC(N)=Nc1ccccc1 (tested in a mixture with another compound) | -12.3% [at 11.4 µM] (inactive) | 

Row | SMILES | activity, negative = inhibition | AC50
73 | N/N=C1/CC(=O)NC(=O)N1 | -21.1% [at 11.4 µM] (inactive) | 
74 | CCC(CC)C(=O)Nc1c2cnn(-c3ccccc3)c2nc(=O)n1-c1ccccc1 | -11.9% (inactive) | 
75 | Clc1ccc(Cl)c(OCc2cc(-c3ccccc3Cl)on2)c1 | 10.7% (inactive) | 
76 | O=C(c1ccncc1)N1CCC2(CCCN(Cc3ccncc3)C2)CC1 |  | 5.01 µM (active)
77 | Cc1ccc(-c2ccc(/C=N/N3C(=O)C4C5C=CC(C6CC56)C4C3=O)o2)c([N+](=O)[O-])c1 (centres undefined) |  | 2.24 µM (active)
78 | CN(Cc1ccco1)C(=O)C1CCC(=O)N1Cc1ccc(F)cc1 (centres undefined) | -13.7% (inactive) | 
79 | CN(C)CCN(c1ccccn1)c1ccccn1 | -13.9% [at 11.4 µM] (inactive) | 
80 | O=C(O)c1ccccc1Nc1cccc(OCc2ccc3ccccc3n2)c1 |  | 1.58 µM (active)
81 | C[C@@H](C(=O)Nc1ccc2ccccc2c1)[C@H]1C[C@]1(C)[C@H](NP(=O)(c1ccccc1)c1ccccc1)c1ccccc1 |  | 2 µM (active)
82 | COCCn1c(=O)c(-c2cn(C)c3ccccc23)nc2cnc(Oc3ccc(OC)cc3)nc21 |  | 3.98 µM (active)
83 | COc1ccc(NC(=O)N2CC3(CCN(C(=O)c4c(C)noc4C)CC3)C2)cc1 | -24.2% (inactive) | 
84 | N[C@H](CCCC(=O)O)C(=O)O | -2.17% (inactive) | 
85 | Cc1nc2cccc([N+](=O)[O-])c2n1CCCN(C)C | -0.756% [at 11.4 µM] (inactive) | 
86 | Cc1n[nH]c(=O)[nH]c1=O | -9.3% [at 25.6 µM] (inactive) | 
87 | O=C(CCCNS(=O)(=O)c1cccc2nsnc12)NCCc1ccccc1 |  | 7.08 µM (active)
88 | COc1ccc2[nH]cc(CCNc3ncnc4ccc(-c5cccc(C#N)c5)cc34)c2c1 |  | 2.51 µM (active)
89 | COc1ccc(CCn2c(C)cc(C(=O)CSc3nc(N)cc(=O)[nH]3)c2C)cc1 |  | 2.51 µM (active)
90 | Cc1ccc(/C=N/NC(=O)CSc2nc3ccccc3n2C)s1 | -26.5% [at 2.29 µM] (inactive) | 
91 | COc1cccc(-c2cncnc2NCc2cccc(C)c2)c1 |  | 0.398 µM (active)
92 | c1ccc(-c2n[nH]c(-c3ccccc3)c2-c2nc3ccccc3[nH]2)cc1 |  | 2.24 µM (active)
93 | COc1ccc(-c2cc3ccccc3n2CC(O)CNCCO)cc1 (centres undefined) |  | 15.8 µM (active)
94 | CC[C@H](Cc1c(I)cc(I)c(N)c1I)C(=O)O | -23.4% [at 25.6 µM] (inactive) | 
